High-throughput results as filed in PubChem.
The list is not random: actives were taken first. Their share in the collection is about 12%.
Sfp PPTase inh = qHTS Assay for Inhibitors of Bacillus subtilis Sfp phosphopantetheinyl transferase (PPTase). Biochemical Sfp PPTase activity, qHTS. 4'-phosphopantetheinyl transferase ffp (Bacillus subtilis), Q9F4F7. Potency, µM, inactives show largest response in the series, negative = inhibition, usual class: inhibitors. 310,000 compounds, 3.5% hits;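 further: the enzyme is Sfp with the accession as filed and its product quenches rhodamine fluorescence; 0% = enzyme reaction without inhibitor and -100% = no enzyme wells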
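Compounds were incubated with enzyme (final 15 nM) for 15 min at room temperature before substrate addition started the reaction. Fluorescence at 525 nm excitation, 598 nm emission was recorded immediately and after 30 minutes.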
L3MBTL1 inh = qHTS Assay for the Inhibitors of L3MBTL1. Lethal(3)malignant brain tumor-like protein 1 (Homo sapiens), Q9Y468. AlphaScreen L3MBTL1–H3K9me1 peptide binding. Potency, µM (titrated, usually from 57.1 µM), for inactives: at the highest dose activity, negative = inhibition, usual class: inhibitors. 230,000 compounds, 0.66% hits. AID 485360, 2010; further: on the % scale 0 is the no-effect control and ±100 the full control effect; nearly all actives have a fitted effect of over 60% in size
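AlphaScreen proximity signal between nickel-chelate acceptor and streptavidin donor beads (final 10 ug/mL) reports binding of 50 nM L3MBTL1 to 75 nM biotin-H3 K9me1 peptide; complex incubated with compounds 30 min at room temperature; cefsulodin titration as control.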
BAZ2B inh = qHTS Assay for Inhibitors of BAZ2B. 360,000 compounds, 4.4% hits. Potency, µM (titrated, usually from 114 µM), without a hit: top-dose activity change, negative = inhibition, usual class: inhibitors. AlphaScreen BAZ2B-H3K14Ac peptide displacement. AID 504333, 2011. Bromodomain adjacent to zinc finger domain protein 2B (Homo sapiens), Q9UIF8; further: on the % scale 0 is the no-effect control and ±100 the full control effect; nearly all actives have a fitted effect of over 60% in size
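Complex of BAZ2B and biotin-H3K14Ac (50 nM apiece) forms over 30 min at RT, then faces library compounds up to 110 uM for another 30 min; AlphaScreen beads added, 20 min dark incubation, luminescence read.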
JMJD2A Tudor inh = qHTS Assay for Inhibitors of JMJD2A-Tudor Domain. Lysine-specific demethylase 4A (Homo sapiens), O75164. AlphaScreen JMJD2A-Tudor / H3K4me3 peptide binding. Potency, µM (top dose mostly 114 µM), without a hit: at the highest dose activity change, negative = inhibition, usual class: inhibitors. 390,000 compounds, 4.4% hits; further: on the % scale 0 is the no-effect control and ±100 the full control effect; nearly all actives have a fitted effect of over 50% in size
Target sequence (O75164 whole entry, looked up, the tested form may be a part): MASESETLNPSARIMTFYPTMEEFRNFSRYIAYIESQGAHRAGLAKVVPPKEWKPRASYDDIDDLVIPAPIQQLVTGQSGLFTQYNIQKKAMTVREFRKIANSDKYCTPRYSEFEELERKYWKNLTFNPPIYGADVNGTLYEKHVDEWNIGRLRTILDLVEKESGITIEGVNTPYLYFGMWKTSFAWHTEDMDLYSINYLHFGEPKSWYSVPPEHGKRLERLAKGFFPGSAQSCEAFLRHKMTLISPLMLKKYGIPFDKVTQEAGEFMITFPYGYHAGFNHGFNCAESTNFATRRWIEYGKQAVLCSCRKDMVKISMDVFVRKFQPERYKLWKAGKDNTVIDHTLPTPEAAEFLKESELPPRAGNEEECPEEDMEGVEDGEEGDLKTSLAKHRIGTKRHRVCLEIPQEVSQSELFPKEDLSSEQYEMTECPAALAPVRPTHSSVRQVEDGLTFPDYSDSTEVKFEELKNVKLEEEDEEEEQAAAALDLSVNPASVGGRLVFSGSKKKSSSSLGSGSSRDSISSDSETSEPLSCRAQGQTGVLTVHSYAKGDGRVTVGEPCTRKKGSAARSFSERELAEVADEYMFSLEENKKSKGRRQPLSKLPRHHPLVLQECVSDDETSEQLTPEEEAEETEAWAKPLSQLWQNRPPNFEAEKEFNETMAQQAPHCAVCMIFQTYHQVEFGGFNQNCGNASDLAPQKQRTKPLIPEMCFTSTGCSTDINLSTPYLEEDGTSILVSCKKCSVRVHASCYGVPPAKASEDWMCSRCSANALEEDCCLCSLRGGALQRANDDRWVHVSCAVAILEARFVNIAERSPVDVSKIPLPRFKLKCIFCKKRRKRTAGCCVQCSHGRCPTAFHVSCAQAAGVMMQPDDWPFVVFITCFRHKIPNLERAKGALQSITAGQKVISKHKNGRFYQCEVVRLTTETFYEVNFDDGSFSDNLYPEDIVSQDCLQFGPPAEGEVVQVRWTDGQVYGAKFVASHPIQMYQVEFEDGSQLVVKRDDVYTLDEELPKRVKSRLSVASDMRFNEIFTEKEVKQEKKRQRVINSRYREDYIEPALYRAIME
HP1b binding inh = HTS for Inhibitors of HP1-beta Chromodomain Interactions with Methylated Histone Tails; Chromobox protein homolog 1 (Homo sapiens), P83916; AlphaScreen HP1-beta / biotin-H3K9me3 peptide binding; Potency, µM (doses to about 114 µM), without a hit: at the top dose activity change, negative = inhibition, most hits filed as inhibitors; 390,000 compounds, 0.56% hits; further: nearly all actives have a fitted effect of over 70% in size
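AlphaScreen: HP1-beta (50 nM) preformed 30 min with biotin-H3(1-18)K9me3 peptide (50 nM) in PBS pH 7.4, 0.01% Tween-20. Compound added for 30 min at RT, then streptavidin donor/nickel chelate acceptor beads (10 ug/mL) for 30 min.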
G9a inh = qHTS Assay for Inhibitors of Histone Lysine Methyltransferase G9a | AID 504332, 2011 | Histone-lysine N-methyltransferase EHMT2 (Homo sapiens), Q96KQ7 | G9a H3K9 monomethylation, AlphaScreen, 2 h | Potency, µM (top dose mostly 102 µM), without a hit: top-dose activity, negative = inhibition, usual class: inhibitors | 350,000 compounds, 8.8% hits; further: on the % scale 0 is the no-effect control and ±100 the full control effect; nearly all actives have a fitted effect of over 75% in size
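G9a (20 nM) preincubated 15 min RT with compounds, then 500 nM biotinylated H3K9 peptide and 20 uM SAM added; 2 h RT reaction. Monomethyl-H3K9 product detected by AlphaScreen with anti-H3K9me1 antibody, streptavidin donor and anti-rabbit IgG acceptor beads.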
* marks the source's active call; other numbers are inactive results; ? = inconclusive; . = not tested or not shown; [ ] = another dose, or the depositor's remark. The call rests on the fitted dose curve; in most records, active means well fitted curve in the direction sought with a large enough effect; inconclusive means small, poorly fitted or top-dose-only effect, or another doubt; inactive means no such curve, though single readings can be large; an effect the other way counts as inactive or inconclusive. Potency means the concentration at half of the fitted maximal effect.

SMILES	Sfp PPTase inh	L3MBTL1 inh	BAZ2B inh	JMJD2A Tudor inh	HP1b binding inh	G9a inh
CCC(CC)C(=O)c1c[nH]c(C(=O)N2CCN(c3ccccc3F)CC2)c1	9.3%	-6.5%	-0.8%	-2.1%	37.8%	11.1%
CC(Sc1ccc2c(c1)OCCO2)C(=O)Nc1ccc(N2CCOCC2)cc1 (configuration not stated)	2.3%	22.4%	-10.2%	-7.3%	23.6%	50.1µM*
O=C(CCCn1c(=S)[nH]c2ccsc2c1=O)NCc1ccco1	?	2.3%	?	56.2µM*	4.4%	?
COc1ccc(Oc2ncc3nc(-c4cc(F)cc(F)c4)c(=O)n(C)c3n2)cc1	-23.7%	.	.	.	.	-6.7%[12.7 µM]
Cc1ccc(-c2nnn(CC(=O)N(Cc3cccs3)C(C(=O)NC3CCCC3)c3ccncc3)n2)cc1 (configuration not stated)	-8.9%	0.1%	1.4%	-34.3%	-1.7%	?
CCS(=O)(=O)N1Cc2ccccc2CC1C(=O)N1CCN(c2ccccc2)CC1 (configuration not stated)	-3.7%	?	50.1µM*	25.1µM*	?	2.4%[2.33 µM]
O=C(Nc1ccc(Br)cc1)C1CCN(c2ncccn2)CC1	.	.	-9.9%	-12.3%	42.3%	-2.8%[59 µM]
COc1ccc(CNS(=O)(=O)CCNC(=O)c2ccc(OC)cc2)cc1	.	6.0%	3.5%	-6.9%	-0.8%	0.9%[0.501 µM]
CCNc1ncc2nc(C)c(=O)n(C[C@H]3CCCO3)c2n1	20.8%	.	.	.	.	26.2%[0.501 µM]
COc1ccc(CC(=O)Oc2ccc(Cl)cc2Br)cc1S(=O)(=O)N1CCOCC1	.	3.8%	-6.0%	-24.8%	22.0%	?
C[N+](C)(C)CCCN(Cc1ccc2c(c1)OCO2)C(=O)NC1CCCCC1	11.0%	-2.2%	-29.6%	?	4.2%	50.1µM*
COC(=O)c1ccc(C(NC(=O)OCc2ccccc2)/C(F)=C/[C@@H](C)C(=O)N(C)Cc2cccnc2)cc1 (some centres not stated)	11.8%	.	.	.	.	.
Oc1ccccc1/C=N/Nc1cc(N2CCCC2)nc(N2CCCC2)n1	?	?	25.1µM*	28.2µM*	?	?
O=c1[nH]c2cc3c(cc2cc1CN(CCc1ccccc1)C(=S)NCCCN1CCOCC1)OCCO3	.	.	.	-4.4%[11.4 µM]	40.7%	.
Cc1ccc(S(=O)(=O)N/N=C2/CC(c3ccccc3)Oc3ccccc32)cc1[N+](=O)[O-] (configuration not stated)	3.2%	.	?	-30.2%	-12.1%	39.8µM*
Cc1ccc(C(C)NC(=O)c2ccncc2)c(C)c1 (configuration not stated)	19.1%	.	-11.3%	-8.3%	22.8%	?
Cc1[nH]c2ccccc2c1/C=N/NC(=O)c1cc(C(C)(C)C)[nH]n1	2.3%	.	70.8µM*	-23.5%	-3.8%	.
Cc1[nH]c2ccccc2c1/C=N/Nc1nc2ccccc2[nH]1	10.5%	.	28.2µM*	44.7µM*	?	39.8µM*
COc1ccc(-c2nc3c(c4c2C[C@H](c2ccccc2)OC4)CN(S(=O)(=O)c2ccc(C#N)cc2)CC3)c(C)c1	5.7%	.	.	.	.	.
CCSc1nc2ccccc2n1S(=O)(=O)c1ccccc1	-11.3%	6.4%	5.4%	-21.3%	34.5%	50.1µM*
O=C(O)CSc1cc(NS(=O)(=O)c2cccc([N+](=O)[O-])c2)c2ccccc2c1O	2.82µM*	?	?	-35.3%[11.4 µM]	10µM*	2.51µM*
COc1ccc(C)cc1NC(=O)C1CCCN1S(=O)(=O)c1ccccc1F (configuration not stated)	.	6.6%	11.4%	4.4%	42.3%	8.91µM*
COc1ccc(N2CC(C(=O)OCC(=O)Nc3cccc(C)c3)CC2=O)cc1 (configuration not stated)	5.9%	.	7.0%	-11.6%	22.4%	27.2%
CCOC(=O)Cn1nc(-c2ccccc2)c2cnc3ccc(OCC)cc3c21	.	.	.	-29.7%	1.4%	-15.4%[59 µM]
O=C(N/N=C\c1ccccn1)c1cccc(C(=O)N/N=C\c2ccccn2)n1	.	.	.	-16.8%	22.5%	.
SMILES	Sfp PPTase inh	L3MBTL1 inh	BAZ2B inh	JMJD2A Tudor inh	HP1b binding inh	G9a inh
Cc1ccc(-c2nnn(CC(=O)N(Cc3ccccc3)C(C(=O)NC3CCCC3)c3ccncc3)n2)o1 (configuration not stated)	-27.6%	-2.7%	-3.3%	-7.1%	47.7%	22.4µM*
O/C(=C\c1nc2ccccc2nc1/C=C(\O)c1ccccc1)c1ccccc1	39.8µM*	.	4.47µM*	?	-16.2%	?
Cn1nc(C(=O)N2CCN(c3ccccn3)CC2)c2ccccc2c1=O	.	2.8%	3.4%	-8.3%	22.7%	-1.5%
O=C1CSC(c2cccs2)N1c1ccccc1 (configuration not stated)	16.3%	0.2%	9.7%	-8.4%	24.7%	-1.9%[59 µM]
Cc1ccc(OCC(=O)Nc2ccc(S(=O)(=O)Nc3cc(C)nc(C)n3)cc2)c(Br)c1	.	.	-18.9%	-6.5%	5.7%	-34.0%[59 µM]
CCC(CO)Oc1cc(NCc2ccccc2C(F)(F)F)c2ncn(C(C)C)c2c1 (configuration not stated)	.	-28.7%	.	44.7µM*	?	.
C/C(CC(=O)NC(C)(C)C)=N\NC(=O)c1ccccc1N	-6.8%	.	-20.3%	39.8µM*	4.2%	?
COc1cc(SC)ccc1C(=O)N1CCN(c2ccccc2)CC1	15.2%	1.2%	-0.1%	-19.6%	10.5%	9.0%
COc1ccc(-n2nc(C(=O)Nc3ccc(Br)cc3C)c3c4ccccc4n(C)c3c2=O)cc1	.	.	.	2.3%	51.4%	10.1%[59 µM]
CCN(CC)C(=O)CSc1nnc(-c2ccccn2)n1-c1ccccc1OC	0.1%	.	89.1µM*	?	45.4%	16.1%[59 µM]
Cc1ccc(NC(=O)c2cccc3ccccc23)cc1	29.6%	1.7%	2.2%	0.7%	38.6%	16.4%
Cc1cc2c(cc1S(=O)(=O)Nc1cc(C(F)(F)F)cc(C(F)(F)F)c1)OCC(=O)N2	.	.	2.7%	-17.4%	44.1%	14.1%[59 µM]
c1ccc(-c2ccc(OCCCn3cncn3)cc2)cc1	-25.0%	.	56.2µM*	-13.7%[11.4 µM]	?	?
CCC(=O)N1CCc2cc(S(=O)(=O)CCC(=O)N(C)c3ccc(OC)cc3OC)ccc21	-1.2%	.	-8.0%	-1.5%	31.5%	21.3%
COc1ccc(C2(CNC(=O)c3ccccc3[N+](=O)[O-])CCOCC2)cc1	11.9%	-11.1%	-6.6%	-12.4%	42.1%	39.8µM*
COc1cc(CNCc2ccccn2)ccc1OCc1ccc(Cl)cc1	13.4%	-29.5%	?	25.1µM*	17.9%	9.1%[59 µM]
